# The list shows a part of the results. Calls of active or inactive are those of the source. Rule as the data show it, unless noted: active = activity above about 50%; inactive = the rest.
# Assays:
# [1] = target: Tumor necrosis factor receptor superfamily member 10B (Homo sapiens) (UniProt O14763); assay: caspase-8 TRAIL sensitization, hit retest, confirmation, cell-based, NB7+caspase-8, with/without TRAIL, luminescence panel (AID 651596); conditions: NB7 neuroblastoma + caspase-8, TRAIL sensitization, luminescence viability, with TRAIL, mean of runs, at 10 µM, stronger effect = higher value
# Sequence of Tumor necrosis factor receptor superfamily member 10B (Homo sapiens) (O14763 whole entry, looked up): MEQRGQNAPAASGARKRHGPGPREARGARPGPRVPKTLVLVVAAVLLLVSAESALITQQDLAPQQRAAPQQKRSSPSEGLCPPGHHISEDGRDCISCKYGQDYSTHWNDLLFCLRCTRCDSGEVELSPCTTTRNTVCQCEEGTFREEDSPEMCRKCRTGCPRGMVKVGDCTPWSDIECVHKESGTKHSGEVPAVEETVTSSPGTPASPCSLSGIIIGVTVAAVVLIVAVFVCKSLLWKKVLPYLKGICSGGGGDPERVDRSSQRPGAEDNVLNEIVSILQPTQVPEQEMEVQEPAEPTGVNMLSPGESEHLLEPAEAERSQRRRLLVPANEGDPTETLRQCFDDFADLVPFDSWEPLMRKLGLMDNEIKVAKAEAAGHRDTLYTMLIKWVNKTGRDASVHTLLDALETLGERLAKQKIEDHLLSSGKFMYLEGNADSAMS
# [2] = as above; conditions: NB7 neuroblastoma + caspase-8, without TRAIL, luminescence viability, without TRAIL, mean of runs, at 10 µM
# [3] = target: Tumor necrosis factor receptor superfamily member 10B (Homo sapiens) (UniProt O14763); assay: TRAIL sensitizers in caspase-8 expressing neuroblastoma cells, dose response, NB7 cells plus caspase-8, luminescence, panel (AID 652002); conditions: NB7 neuroblastoma +caspase-8, TRAIL sensitization, luminescence viability, NB7+Caspase-8, with TRAIL, run 1; at 12.5 µM (top of the series)
# [4] = target: Tumor necrosis factor receptor superfamily member 10B (Homo sapiens) (UniProt O14763); assay: as above; conditions: NB7 neuroblastoma +caspase-8, TRAIL sensitization, luminescence viability, NB7+Caspase-8, with TRAIL, run 2; at 12.5 µM (top of the series)
# [5] = as above; conditions: NB7 neuroblastoma +caspase-8, no TRAIL, compound-alone cytotoxicity counter-screen, luminescence viability, NB7+Caspase-8, run 1; at 12.5 µM (top of the series)
# [6] = as above; conditions: NB7 neuroblastoma +caspase-8, no TRAIL, compound-alone cytotoxicity counter-screen, luminescence viability, NB7+Caspase-8, run 2; at 12.5 µM (top of the series)
# [7] = target: 72 kDa type IV collagenase (Homo sapiens) (UniProt P08253); assay: MMP-2 protease inhibition counter-screen, confirmation, counter-screen for CSN deneddylation inhibitor project, biochemical, fluorescence, single concentration (AID 720655;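 active = corrected plate-normalized z-score of 5 or more, or -5 or less, or inhibition of 15% or more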;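 also: plate controls were DMSO wells with enzyme for no effect and buffer wells lacking MMP-2 for full effect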); conditions: recombinant MMP-2, FRET substrate fluorescence, 60 min; at 16.6 µM
# Sequence of 72 kDa type IV collagenase (Homo sapiens) (P08253 whole entry, looked up): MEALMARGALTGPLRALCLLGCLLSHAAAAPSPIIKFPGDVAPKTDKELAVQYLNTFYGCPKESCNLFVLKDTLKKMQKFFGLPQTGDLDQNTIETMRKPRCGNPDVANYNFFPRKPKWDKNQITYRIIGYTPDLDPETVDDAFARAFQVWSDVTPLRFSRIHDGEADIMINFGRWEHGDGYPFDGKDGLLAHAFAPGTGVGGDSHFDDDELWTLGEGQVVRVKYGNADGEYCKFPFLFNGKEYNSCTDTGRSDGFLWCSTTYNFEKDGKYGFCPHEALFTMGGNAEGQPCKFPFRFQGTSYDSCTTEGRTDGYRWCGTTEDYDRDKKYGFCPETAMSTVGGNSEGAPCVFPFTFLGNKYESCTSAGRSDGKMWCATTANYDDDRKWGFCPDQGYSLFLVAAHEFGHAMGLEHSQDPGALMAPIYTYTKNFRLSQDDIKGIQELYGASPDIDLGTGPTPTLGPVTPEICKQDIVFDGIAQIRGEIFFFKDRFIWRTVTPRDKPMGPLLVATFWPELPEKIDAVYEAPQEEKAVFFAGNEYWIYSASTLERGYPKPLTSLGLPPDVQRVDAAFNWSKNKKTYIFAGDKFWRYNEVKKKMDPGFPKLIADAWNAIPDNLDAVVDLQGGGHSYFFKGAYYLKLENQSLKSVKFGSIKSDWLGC
# Prothrombin (Bos taurus) = Prothrombin (Bos taurus) (UniProt P00735); assay: bovine thrombin inhibition counter-screen, confirmation, counter-screen for CSN deneddylation inhibitor project, biochemical, fluorescence polarization, single concentration (AID 720656;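 active = inhibition at or above a set limit, with a fluorescence interference ratio between 0.5 and a set maximum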); conditions: bovine thrombin cleavage of Ub4-pepOG, at 16.6 µM, stronger effect = higher value
# Sequence of Prothrombin (Bos taurus) (P00735 whole entry, looked up): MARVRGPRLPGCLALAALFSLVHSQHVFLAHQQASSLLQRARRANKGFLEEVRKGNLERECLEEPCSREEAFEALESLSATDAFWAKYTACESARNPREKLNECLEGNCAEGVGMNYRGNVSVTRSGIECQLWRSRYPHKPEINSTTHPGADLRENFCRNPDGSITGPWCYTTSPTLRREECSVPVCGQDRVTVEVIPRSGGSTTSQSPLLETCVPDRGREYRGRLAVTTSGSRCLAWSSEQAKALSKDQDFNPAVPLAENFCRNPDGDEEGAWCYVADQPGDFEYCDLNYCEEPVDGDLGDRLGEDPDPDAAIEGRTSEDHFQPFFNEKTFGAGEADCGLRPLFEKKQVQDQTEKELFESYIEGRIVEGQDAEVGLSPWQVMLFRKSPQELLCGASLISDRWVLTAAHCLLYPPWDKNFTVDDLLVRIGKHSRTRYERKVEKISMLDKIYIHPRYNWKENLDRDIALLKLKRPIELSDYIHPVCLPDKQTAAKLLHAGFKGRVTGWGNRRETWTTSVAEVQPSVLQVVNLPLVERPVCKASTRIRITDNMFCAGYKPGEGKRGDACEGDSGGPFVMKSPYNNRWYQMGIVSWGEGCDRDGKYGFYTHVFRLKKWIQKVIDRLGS
structure (smiles),measurement,setting,value
CCOC(=O)[C@]12Cc3cc(Cl)ccc3[C@H]1N(CC(=O)OC)C(=O)c1ccccc12,activity,[1],40.5%
same,activity,[2],64%
Clc1ccc(C[n+]2c(-c3ccccc3)cc(-c3ccccc3)cc2-c2ccccc2)cc1,activity,[1],79.1%
same,activity,[2],65.9%
CN(C)CC(C(=O)Cc1ccccc1)c1ccccc1 (stereo not drawn),activity,[1],37.9%
same,activity,[2],96.3%
CC(C)CCn1c(=O)c(C(=O)Nc2ccccc2S(N)(=O)=O)c(O)c2ccccc21,activity,[1],55.4%
same,activity,[2],45.3%
same,"activity, % sensitization",[3],-2.11%
same,"activity, % sensitization",[4],-8.54%
same,"activity, % sensitization",[5],-27.8%
same,"activity, % sensitization",[6],-20%
CCOC(=O)[C@]12Cc3cc(OC)ccc3[C@H]1N(C(C)C)C(=O)c1cc(OC)ccc12,activity,[1],28%
same,activity,[2],45%
CN(C)C(=O)Oc1ccc(-c2cn3cc(Cl)ccc3n2)cc1,activity,[1],80%
same,activity,[2],85.6%
CCOC(=O)[C@]12Cc3cc4ccccc4cc3[C@H]1N(Cc1ccccc1)C(=O)c1ccccc12,activity,[1],52.8%
same,activity,[2],54.6%
same,"activity, % sensitization",[3],18.4%
same,"activity, % sensitization",[4],31.7%
same,"activity, % sensitization",[5],6.91%
same,"activity, % sensitization",[6],3.45%
CCOC(=O)[C@]12Cc3cc(OC)ccc3[C@H]1N(C1CCCCC1)C(=O)c1ccccc12,activity,[1],91.9%
same,activity,[2],94.1%
CC12CCC(O)CC1CCC1C2CCC2(C)C(C3=CC(=O)OC3)C(O)CC12O (stereo not drawn),activity,[1],80.4%
same,activity,[2],53.5%
CCOC(=O)[C@]12Cc3cc4ccccc4cc3[C@H]1N(Cc1ccccc1)C(=O)c1cc(OC)ccc12,activity,[1],46.5%
same,activity,[2],53.2%
same,"activity, % sensitization",[3],23.8%
same,"activity, % sensitization",[4],23.6%
same,"activity, % sensitization",[5],7.37%
same,"activity, % sensitization",[6],2.99%
COC(=O)[C@@H]1[C@@H](C(=O)OC)C2(c3ccccc3-c3ccccc32)N(c2ccc(Cl)cc2)N1C#N,activity,[1],96.8%
same,activity,[2],99.2%
CC12CCC3C(CCC4(O)CC(O)CCC34C=NO)C1(O)CCC2C1=COC(=O)C1 (stereo not drawn),activity,[1],91%
same,activity,[2],92.7%
COc1ccc(N2C(=O)/C(=C/c3ccco3)C(=O)NC2=S)cc1,inhibition,[7],38.2% (active)
same,inhibition,Prothrombin (Bos taurus),24.5% (active)
COc1ccc(-n2nnnc2C(c2cc3ccccc3o2)N2CCC(n3c(=O)[nH]c4ccccc43)CC2)cc1 (stereo not drawn),activity,[1],69.4%
same,activity,[2],62.5%
C=CCn1c(O)c(C(CC)=NCc2cc(OC)cc(OC)c2)c(=O)[nH]c1=O,activity,[1],46.4%
same,activity,[2],37.5%
CC1OC(OC2C=C3CCC4C(CCC5(C)C(c6ccc(=O)oc6)CCC45O)C3(C)CC2)C(O)C(OC2OC(CO)C(O)C(O)C2O)C1O (stereo not drawn),activity,[1],83.1%
same,activity,[2],91.9%
O=c1[nH]c2ccccc2n1C1CCN(C(CCc2ccccc2)c2nnnn2Cc2ccccc2)CC1 (stereo not drawn),activity,[1],95.3%
same,activity,[2],92.7%
Cc1ccc(NC(=O)CN2C(=O)CN=C(c3ccccc3)c3cc(Cl)ccc32)cc1,activity,[1],78.1%
same,activity,[2],85%
CCOC(=O)[C@]12Cc3ccc(C)cc3[C@H]1N(C1CCCCC1)C(=O)c1cc(OC)ccc12,activity,[1],97.5%
same,activity,[2],98%
C[C@]12CCC3C(CCC4=CC(O)CC[C@@]43/C=N/O)C1(O)CCC2C1=CC(=O)OC1 (stereo partly drawn),activity,[1],87%
same,activity,[2],92.3%
O=[N+]([O-])c1ccc(Cl)c([N+](=O)[O-])c1,activity,[1],-3.27%
same,activity,[2],54.8%
CCOc1ccc(-c2c(C)n(-c3ccc(OCC)cc3)c3[n+]2CCCCC3)cc1,activity,[1],61%
same,activity,[2],63%
NC(=O)c1cn(C2OC(CO)C(O)C2O)c2ncnc(N)c12 (stereo not drawn),activity,[1],56.3%
same,activity,[2],81.3%

# Source: PubChem BioAssay
